This is a sample that favours compounds with a hit; in the whole collection about 2.8% have one here.
PAFAH2 FP inh: inhibitors of human PAFAH2; Q99487; recombinant PAFAH2, FP-rhodamine activity probe, fluorescence polarization; inhibition, % at 3.39 µM; actives 0.99% (n = 340,000); AID 492956;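 active = inhibition above the mean over all tested compounds plus 3 SD, cut at about 30% in these data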;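 also: inhibitors block probe labeling of enzyme so polarization drops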
PAFAH1B2 inh: inhibitors of human PAFAH1B2. P68402. recombinant PAFAH1B2, FP-rhodamine activity probe, fluorescence polarization. inhibition, % at 3.39 µM. actives 1.2% (n = 340,000). AID 492953;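 active = inhibition above the mean of all tested compounds plus 3 SD, cut at about 24% in these data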
pPAFAH FP inh: pPAFAH (human) enzyme inhibition. Q13093. recombinant pPAFAH, FP-rhodamine probe fluorescence polarization. inhibition, % at 3.39 µM. actives 1.5% (n = 330,000);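 active = inhibition above the mean inhibition across the screen plus 3 SD, cut at about 25% in these data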;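 also: inhibitors block binding of the rhodamine activity-based probe so polarization drops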
PAFAH1B3 FP inh: blocks human PAF acetylhydrolase 1B catalytic subunit 3. inhibition, % at 3.39 µM. AID 492972. actives 0.28% (n = 340,000). recombinant PAFAH1B3, FP-rhodamine probe, fluorescence polarization;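 active = inhibition above the screen-wide average of all tested compounds plus 3 SD, cut at about 25% in these data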
Fam108B counter: blocks mouse Fam108B hydrolase in RBBP9 counter-screen. recombinant Fam108B, FP-Rh probe fluorescence polarization. inhibition, % at 9.51 µM. actives 0.33% (n = 300,000);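 active = inhibition above the screen mean inhibition plus 3 SD, computed separately per campaign, cut at about 18% in these data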;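 also: inhibitors lower polarization as less probe binds the enzyme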
PME-1 primary: PME-1 (human) inhibition. Q9Y570. recombinant PME-1, FP-Rh probe fluorescence polarization. inhibition, % at 5.9 µM. actives 0.53% (n = 320,000);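 active = inhibition above the campaign mean of all compounds plus 3 SD, cut at about 26% in these data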;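 also: competitive labeling of PME-1 active site by serine hydrolase directed probe; inhibitors block probe labeling so polarization falls and inhibition rises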
Target sequence (Q9Y570 whole entry, looked up): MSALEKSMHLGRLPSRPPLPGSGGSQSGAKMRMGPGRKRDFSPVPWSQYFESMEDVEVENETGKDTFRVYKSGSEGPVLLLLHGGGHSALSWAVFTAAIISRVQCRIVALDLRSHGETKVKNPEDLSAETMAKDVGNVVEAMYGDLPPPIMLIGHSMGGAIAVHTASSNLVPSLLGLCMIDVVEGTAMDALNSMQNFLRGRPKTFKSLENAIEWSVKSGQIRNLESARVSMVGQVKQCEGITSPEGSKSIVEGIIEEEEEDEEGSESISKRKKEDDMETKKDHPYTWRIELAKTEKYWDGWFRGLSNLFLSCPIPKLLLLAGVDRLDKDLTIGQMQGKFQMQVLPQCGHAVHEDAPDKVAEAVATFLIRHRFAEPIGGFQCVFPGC
PAFAH2 FP conf: PAFAH2 (human) inhibition, confirmed. actives 65% (n = 2,300). recombinant PAFAH2, FP-rhodamine activity probe, fluorescence polarization. shares compounds with PAFAH2 FP inh. AID 493030. inhibition, % at 3.39 µM;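 active = mean inhibition over three repeats above a set limit taken from the earlier primary screen, cut at about 30% in these data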;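 also: inhibitor blocks binding of rhodamine activity probe so polarization falls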
PAFAH1B3 confirm: confirmation of human PAFAH1B3 inhibitors. shares compounds with PAFAH1B3 FP inh. recombinant PAFAH1B3, FP-Rh activity-based probe, fluorescence polarization. inhibition, % at 3.39 µM. actives 30% (n = 390). AID 493032;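 active = average inhibition over triplicate runs above the hit cutoff set in the earlier primary screen, cut at about 25% in these data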
Numbers stand for hits; i = inactive; nt = not tested or not shown.

SMILES	PAFAH2 FP inh	PAFAH1B2 inh	pPAFAH FP inh	PAFAH1B3 FP inh	Fam108B counter	PME-1 primary	PAFAH1B3 confirm	others
Nc1ccc2ccc3cccc[n+]3c2c1	i	i	i	i	i	i	nt
CN1C(=O)NC(=O)C(C)(C2=CCCCC2)C1=O (centres undefined)	i	i	i	i	i	i	nt
CCCCn1c(NS(=O)(=O)c2ccccc2)c(C(=O)OCC)c2nc3ccccc3nc21	i	i	i	51	i	i	i
COc1cc2c(cc1O)[C@@H]1Cc3ccc(OC)c(O)c3CN1CC2	i	i	i	37	i	i	i
O=C(COC(=O)Cc1ccccc1)Nc1cccnc1Cl	i	i	i	i	i	i	nt
COc1ccc(N2C(=O)NC(=O)/C(=C\c3ccccc3[N+](=O)[O-])C2=O)cc1	i	i	i	i	i	i	nt
CC1=CC(=O)NP(=O)(Oc2ccc3ccccc3c2)N1 (centres undefined)	45	i	i	i	i	i	nt	PAFAH2 FP conf=i
CC(C)C(=O)c1cn(Cc2ccc(C#N)cc2)c2ccccc12	i	i	i	i	i	i	nt
CCc1ccc(N2C(=O)NC(=O)/C(=C\C=C\c3ccco3)C2=O)cc1	i	i	i	i	i	i	nt
CCc1ccc2c(CN3CC=C(c4ccccc4)CC3)cc(=O)oc2c1	i	i	i	27	i	i	i
Oc1cccc2nc3ccccc3nc12	i	i	i	35	i	i	i
O=C1NC(=O)N(c2ccccc2)C(=O)/C1=C\c1ccc([N+](=O)[O-])o1	nt	nt	i	nt	i	i	nt
CCC(C)NC(=O)c1c(N)n(CCCOC)c2nc3ccccc3nc12 (centres undefined)	i	i	i	62	i	i	i
